BoNT-F LC inh = blocks Botulinum neurotoxin F light chain protease; AID 588497; Multiplex microsphere protease cleavage assay, flow cytometry; inhibition, % at 10 µM; 0.22% of 360,000 active; in the data active means inhibition above about 35%, passing the limit was not always enough; inconclusive means no clear call, values can overlap the other calls; further: plate controls were buffer without enzyme for full effect and enzyme alone for no effect
Anthrax LF prot = inhibitors of Bacillus anthracis lethal factor protease | P15917 | multiplex microsphere protease cleavage assay, LF | 0.12% of 360,000 active | inhibition, % at 10 µM; further: plate controls were buffer without enzyme for full effect and enzyme alone for no effect
BoNT A protease = blocks Botulinum neurotoxin A light chain protease; multiplex microsphere protease substrate cleavage, flow cytometry; inhibition, % at 10 µM; 0.17% of 360,000 active; AID 588499; further: plate controls were buffer without enzyme for full effect and enzyme alone for no effect
Bead autofluor = counter-screen for toxin protease inhibitors: compound fluorescence | compound autofluorescence counterscreen, microsphere flow cytometry; stronger effect = higher value | fluorescence intensity (no concentration beside the values) | 3.1% of 360,000 active; in the data active means fluorescence intensity above about 16000; inconclusive means no clear call, values can overlap the other calls
The depositor's hits bear a star; ? = inconclusive. A selection: hits, their analogues and other compounds. The true share with any hit is near 3.5%. Unless noted, no stated cut-off is given here; in the data, active means inhibition above about 30%; inconclusive means no clear call, values can overlap the other calls; inactive means below that.

SMILES	BoNT-F LC inh	Anthrax LF prot	BoNT A protease	Bead autofluor
COc1cc(/C=C2\SC(=S)N(CCCCC(=O)O)C2=O)ccc1OS(=O)(=O)c1ccc(C)cc1	0.8	-0.3	-0.3	5556
O=C(COC(=O)c1cccc(S(=O)(=O)N2CCCC2)c1)Nc1ccc(Cl)cc1	0.6	-2.3	0.4	3883
O=C(NCC(F)(F)F)Nc1ccccn1	-0.4	-2.0	?	19809*
CCCCN(C(=O)c1sc2nc3n(c(=O)c2c1C)CCC3)c1c(N)n(CC(C)C)c(=O)[nH]c1=O	-7.0	1.5	0.1	5247
CN(C)S(=O)(=O)c1ccc(/C(O)=C2/C(=O)C(=O)N(Cc3cccnc3)C2c2ccncc2)cc1 (configuration not stated)	-6.7	-2.9	-3.3	17829*
Cc1ccc(C)n1-c1nc(=S)[nH][nH]1	-0.6	-0.9	-0.8	16597*
CCCS(=O)(=O)NC(=O)C1(C)CCN(C(=O)c2ccc(OC)c(F)c2)C1 (configuration not stated)	-2.7	0.4	-0.3	3157
Cn1c(SCC(=O)Nc2ccccc2-c2ccccc2)nnc1-c1ccco1	-1.5	-4.1	-0.9	16441*
Cc1sc(-c2ccccn2)nc1OC(=O)c1ccc(Cl)c(Cl)c1	-3.3	-0.4	-1.4	23143*
CC(C)=CCn1c2ccc(NC(=S)NC3CC3)cc2c(=O)n1C	-4.1	-9.7	-0.6	3994
O=C(NC1(C(F)(F)F)NC(=O)N(Cc2ccco2)C1=O)c1cccnc1 (configuration not stated)	15.6	2.3	0.6	4592
Cc1ccc(C(=O)NC(C)c2ccccc2)o1 (configuration not stated)	2.8	-5.4	1.5	22061*
CC1(C)CC(=O)C2=C(C1)N(Cc1ccccc1)C(=O)C2(NC(=O)C(C)(C)C)C(F)(F)F (configuration not stated)	-5.0	-2.2	-2.5	24235*
COC(=O)c1ccccc1NC(=O)COC(=O)CSCC(=O)N1CCOCC1	-4.6	-4.3	-1.5	23481*
Cc1ccc(S(=O)(=O)N(CC(O)CN2C(=O)NC(C)(C)C2=O)c2ccccc2)cc1 (configuration not stated)	-4.0	1.0	-0.5	3026
c1ccc(-c2nn[nH]n2)cc1	?	-14.1	?	4346
O=c1ccn([C@@H]2O[C@H](CNCc3cccn3-c3nccs3)[C@@H](O)[C@H]2O)c(=O)[nH]1	-4.7	-6.3	-0.1	5459
COc1ccccc1NS(=O)(=O)c1ccc(C(=O)NCC(c2ccccc2OC)N2CCCC2)cc1 (configuration not stated)	2.2	-4.8	-1.0	13517
CCc1nc2c(OCc3ccc(Cl)cc3)cccn2c1N(C)C(=O)c1ccncc1	1.9	-3.0	-0.2	2977
CC(=O)c1cccc(NC(=O)c2ccc(-n3cncn3)c3ccoc23)c1	-2.9	5.6	0.1	2884
O=C(NCc1ccco1)C1Cc2ccccc2CN1S(=O)(=O)c1ccccc1F (configuration not stated)	-3.4	1.6	-2.4	23284*
O=C(COc1ccccc1)NCC1CCCO1 (configuration not stated)	-11.5	-0.1	-2.0	6856
CCCS(=O)(=O)NC(=O)C1(C)CCN(C(=O)c2cc(F)ccc2C)C1 (configuration not stated)	-0.2	-2.8	0.5	3841
CC(=O)Nc1cc(-c2ccsc2)cn2c(-c3ccc(F)cc3)cnc12	-11.6	-5.8	-0.4	4230
COc1ccc(CN(C)C(=O)/C=C/[C@H]2O[C@@H](n3cc(C)c(=O)[nH]c3=O)C[C@@H]2O)cc1OC	-9.6	2.1	-0.1	4543
SMILES	BoNT-F LC inh	Anthrax LF prot	BoNT A protease	Bead autofluor
Cc1c(Cl)cccc1N1C(=O)C2ON(c3ccccc3)C(c3cccnc3)C2C1=O (configuration not stated)	-2.2	1.9	-0.2	21730*
COCCCNC(=O)c1ccc(C(=O)NCCCOC)cc1	-2.2	2.0	0.1	22526*
CCn1cc(C(=O)OCC(=O)Nc2cccc(S(=O)(=O)N3CCOCC3)c2)c(=O)c2ccc(C)nc21	-1.3	0.0	?	16363*
O=C(CCN1CCN(c2ccccc2)CC1)c1ccc(Br)cc1	10.7	12.0	1.1	3703
O=S1(=O)N[C@H](Cc2ccccc2)COc2cccc(N3CCSCC3)c21	3.5	-7.8	-0.2	4235
O=c1[nH]cnc2c1C(c1ccccc1[N+](=O)[O-])c1c(nc[nH]c1=O)O2	2.6	-1.8	2.7	20743*
CCN(CC)CCCN=C(C)c1c(O)n(-c2ccccc2)c(=O)[nH]c1=O	-0.1	-2.2	?	22362*
CC(=O)c1cccc(NC(=O)CSc2nc(N3CCCCC3)nc(N3CCCCC3)n2)c1	-3.5	-3.7	0.1	3999
O=C(N/C(=C\c1ccccc1)C(=O)N1CCOCC1)c1ccccc1Cl	-223.0	-33.4	-141.5	42511*
O=C(NCCO)OC1CC2CC1[C@H]1CCCCN1C2=O (some centres not stated)	-0.8	-8.9	0.2	5863
c1csc(-c2cnc3n2CCCC3)c1	-26.8	-3.6	-0.8	4734
CCN(CC)CCn1c(=N)n(CCOc2ccccc2)c2ccccc21	-9.6	-12.1	?	25371*
Cc1ccc(C(O)c2ncc(-c3ccccc3)[nH]2)c(C)c1 (configuration not stated)	-10.3	-4.0	-0.4	3502
Cc1ccc(N2C(=O)[C@@H]3Cc4ccccc4CN3C2=O)cc1	3.2	-15.2	1.7	21075*
CC1CN/C(=C\C(=O)c2ccc(Cl)cc2)C(=O)N1 (configuration not stated)	-8.9	-5.3	?	24766*
C[C@@H]1CN([C@H](C)CO)C(=O)CCCn2nncc2CO[C@H]1CN(C)Cc1cccnc1	-7.2	-1.8	-0.1	3510
Cc1ccc(C)c(NC(=S)NNC(=O)c2csc(C)c2C)c1	-7.4	0.1	-0.2	2435
Cc1nc2nc(CNC(=O)OC(C)(C)C)nn2c(C)c1CCC(=O)Nc1ccc2c(c1)OCO2	-4.0	-0.6	0.4	5376
COC(=O)c1cn(C(=O)c2ccc(OC)cc2)c2ccccc12	36.3*	-8.1	0.7	4142
COC(=O)Cn1c(=NC(=O)c2cc(-c3cccs3)nc3ccccc23)sc2cc(S(N)(=O)=O)ccc21	-0.5	9.0	37.5*	2153
CCOc1ccc2[nH]c(=O)c(C(c3nnnn3CC3CCCO3)N3CCc4ccccc4C3)cc2c1 (configuration not stated)	-6.9	-5.0	-0.2	5653
CCN(c1ccc(NC(=O)COC(=O)c2ccc(S(=O)(=O)N3CCCC3)cc2)cc1)C(C)C	-9.6	-4.6	-2.6	24507*
COc1cccc(-c2cc(NC=O)c3ncc(-c4ccc(C(C)=O)cc4)n3c2)c1	3.1	-1.8	0.4	3982
CCCNS(=O)(=O)c1ccc2c(c1)n(C)c(=O)n2C	4.3	-2.8	0.8	4741
CC1(C(=O)O)COC(c2ccc([N+](=O)[O-])cc2)OC1 (configuration not stated)	-0.4	-0.8	0.4	16243*
CC1(C)CC(=O)c2c(nn(-c3ccccc3)c2-c2ccncc2)C1	-2.9	0.7	?	22472*
COc1ccc(S(=O)(=O)N2CCC(C(=O)N[C@H](C(=O)NCc3ccccc3)C(C)C)CC2)cc1	-5.1	-6.4	0.1	2989
COCCNC(=O)c1nn2cccnc2c1Cl	-1.7	-0.1	0.8	19754*
